Laboratory results published in ChEMBL document CHEMBL3433997, “St. Jude Leishmania screening dataset” (2016).

biological target: Solute carrier family 2, facilitated glucose transporter member 1 (Homo sapiens) (UniProt P11166); assay: ST_JUDE_LEISH: Cytotoxicity at 2uM final concentration against transgenic Leishmania Mexicana promastigotes LmGLUT1 that are glucose transport deficient and complemented with the human glucose transporter GLUT1. Activity is measured by DNA content using SYBR green in vitro; assay type: functional
Sequence (P11166 whole entry): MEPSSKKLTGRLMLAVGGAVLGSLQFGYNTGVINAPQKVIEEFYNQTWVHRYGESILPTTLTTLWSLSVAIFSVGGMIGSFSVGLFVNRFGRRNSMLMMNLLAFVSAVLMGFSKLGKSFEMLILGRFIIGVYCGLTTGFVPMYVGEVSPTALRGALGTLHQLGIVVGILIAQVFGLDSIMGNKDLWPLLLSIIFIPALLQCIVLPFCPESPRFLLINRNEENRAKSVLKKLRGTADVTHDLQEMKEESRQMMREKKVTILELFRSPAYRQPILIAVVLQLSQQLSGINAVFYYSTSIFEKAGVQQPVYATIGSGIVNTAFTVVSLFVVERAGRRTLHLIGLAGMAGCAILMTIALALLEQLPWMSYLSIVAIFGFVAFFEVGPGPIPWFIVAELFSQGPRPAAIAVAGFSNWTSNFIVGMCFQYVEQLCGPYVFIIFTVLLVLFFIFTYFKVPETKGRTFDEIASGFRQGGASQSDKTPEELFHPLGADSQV

| Compound | inhibition [%] |
| --- | --- |
| O=C(Nc1cccc(CN2CCCN(Cc3cccc(Cl)c3)CC2)c1)c1ccc(Cl)c(Cl)c1 | 1.69 |
| Clc1ccccc1C=NN=c1cc[nH]c2ccccc12 | 3.99 |
| c1cncc(-c2cccc(CNc3nccc(Nc4ccc(OCCN5CCOCC5)cc4)n3)c2)c1 | 0.48 |
| Cc1cccc2nc(-c3cccc(-c4ccc(NC(=O)C(=O)c5cccn5C)cc4)c3)[nH]c12 | 2.86 |
| O=C(Nc1ccc2c(c1)CCN(C1CCC1)CC2)c1cn(-c2ccccc2)nc1-c1ccccc1 | 5.38 |
| CCCn1c(O)nnc1SCC(=O)Nc1cc(C(F)(F)F)ccc1Cl | 6.43 |
| O=C(Cc1ccccc1)NC1(c2ccccc2)CCN(CCc2c[nH]c3ccc(F)cc23)CC1 | -0.99 |
| COc1ccc(NC(=O)/C=C/c2ccc(Cl)c(C(F)(F)F)c2)cc1OCCN(C(C)C)C(C)C | 11.7 |
| O=C(NCCCCCN1CCC(c2c[nH]c3ccccc23)CC1)Nc1cccc(I)c1 | 14.6 |
| CC(CCc1ccccc1)NCC(O)c1cccc([N+](=O)[O-])c1 (centres undefined) | -0.26 |
| CCN(c1ccccc1)S(=O)(=O)c1ccc(OC)c(NC(=O)c2cccc(C(F)(F)F)c2)c1 | 10.4 |
| COc1ccc(Nc2nc(NCc3cccc(NS(C)(=O)=O)c3)cc(-c3ccc(OC)cc3)n2)cc1 | 4.4 |
| CC(C)c1ccc(NC(=O)Nc2ccc(CCNCCCc3ccccc3)cc2)cc1 | 0.62 |
| Cc1nc(C)c(-c2ccc(Br)cc2)c(O)c1Br | -0.12 |
| N#Cc1cncc(-c2nc3c(N4CCC(Cc5ccccc5)CC4)cccc3n2C2CCNC2)c1 (centres undefined) | -0.31 |
| COc1ccccc1NC(=S)N/N=C/c1ccc(O)cc1O | 1.28 |
| COc1cccc(NC(=O)c2nc(N3CCN(c4ccncc4)CC3)ccc2Cl)c1 | -1.23 |
| O=C(/C=C/c1ccc(-c2ccccc2)cc1)NCCCCCN1CCC(c2c[nH]c3ccccc23)CC1 | 0.3 |
| N#Cc1ccc(CN2CCCN(c3ccc(NC(=O)c4ccc(F)cc4)cc3)CC2)cc1 | 2.88 |
| CCC[C@@H](/C=N/N(C)C(=O)OC(C)(C)C)NC(=O)[C@H](CC(C)C)NC(=O)c1cc2cccc(OC)c2o1 | 3.02 |

| Compound | inhibition [%] |
| --- | --- |
| COc1cccc(OC2CCN(C(=O)c3ccc(-c4ccc(N5CCCC5=O)cc4C)cc3)CC2)c1 | 1.4 |
| CN1CCN(CCCN(Cc2ccc(-c3ccc(CNCc4ccc5c(c4)OCO5)cc3)cc2)C(=O)CCC2CCCC2)CC1 | 4.67 |
| CN1CCN(c2ccc(-c3cccc(NC(=O)c4ccc5ccccc5c4)c3)nn2)CC1 | 14 |
| CCOc1cc(-c2nnc3[nH]c(=O)n(C)c(=O)c3n2)ccc1OC(C)C | 2.56 |
| CC1(C)CCCN(c2ncc(-c3cccc(CNCc4ccccc4O)c3)cn2)C1 | 2.91 |
| c1cc(CNCCc2ccncc2)cc(-c2csc(-c3nc4ccccc4[nH]3)c2)c1 | 0.51 |
| COc1cccc(Nc2c(C(N)=O)cnc3ccc(-c4ccccc4)cc23)c1 | 0.37 |
| O=C(Nc1ccc2c(c1)CCN2C1CCN(Cc2ccc(C(F)(F)F)cc2F)C1)c1ccco1 (centres undefined) | 1.38 |
| Cc1nnsc1C(=O)Nc1cccc(-c2ccc(-c3nc4ccccc4[nH]3)s2)c1 | 1.8 |
| Cc1cccc2nc(-c3cccc(-c4cccc(NC(=O)Nc5ccsc5)c4)c3)[nH]c12 | 4.96 |
| Cc1ccc(-c2ccc3c(c2)C=C(C(=O)NC2CCN(CCNC(=O)c4cccs4)CC2)CCC3)cc1 | 8.71 |
| CC1CN(c2nc(NCCc3ccc(O)cc3)nc(NCc3ccccc3-c3ccc(C(F)(F)F)cc3)n2)CC(C)N1 (centres undefined) | 4.25 |
| Cc1nc(C)c(-c2ccc(Oc3ccc(Cl)cc3)cc2)c(O)c1I | 2.9 |
| CC[C@H](C)CNC(=O)c1ccc(-c2cccc(CN3CCC(N4CCCC4)CC3)c2)nc1 | 0.61 |
| CC(C)Oc1cccc(-c2ccc(C(=O)NCC3CCCN(Cc4cccc(C(F)(F)F)c4)C3)s2)c1 (centres undefined) | -1.06 |
| O=C(Cc1cccs1)NCC(c1ccccc1Cl)c1c[nH]c2ccccc12 (centres undefined) | 2.89 |
| CCCCc1cc(Cc2cnc(N)nc2N)cc(OC)c1OC | 3.17 |
| Nc1ncc(-c2ccsc2)c2ccc(-c3ccc4cn[nH]c4c3)cc12 | 3.11 |
| CCCCCCN1CCCN(Cc2ccc(C(=O)Nc3ccc(F)c(F)c3)cc2)CC1 | 17.1 |
